Measurements taken from PubChem BioAssay (EPA / NIEHS).
The source made the active and inactive calls. The calls were made as follows: active = hit-call score of the fitted dose curve at least 0.9, where 1 is the maximum; inactive = score below 0.9.

Key:
Details in all cases: mRNA level, 48 h; actives raise or lower the signal
[1] = read-out: Cytochrome P450 (CYP24A1), CYP24A1 (gene 1591); assay: LTEA_HepaRG_CYP24A1: Life Technologies and Expression Analysis (LTEA) Assay for Cytochrome P450 (CYP24A1) using HepaRG (AID 2283478)
Procedure, shortened: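 qRT-PCR read-out: CYP24A1 transcript levels normalized to three housekeeping genes, bidirectional curve fits against 0.5% DMSO baseline. Human HepaRG cells treated 48 h with chemicals at eight concentrations from 100 uM in half-log steps.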

[2] = read-out: Cytochrome P450 (CYP1A2), CYP1A2 (gene 1544); assay: LTEA_HepaRG_CYP1A2: Life Technologies and Expression Analysis (LTEA) Assay for Cytochrome P450 (CYP1A2) using HepaRG (AID 2283479)
Procedure, shortened: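 HepaRG, 48 h exposure, top 100 uM, half-log 8-pt, 0.5% DMSO vehicle, duplicates. Readout: TaqMan qRT-PCR of CYP1A2 mRNA, housekeeping-normalized (ACTB/GAPDH/POLR2A). Gain/loss fit relative to DMSO baseline.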

[3] = read-out: cysteine-aspartic acid protease (CASP8), CASP8 (gene 841); assay: LTEA_HepaRG_CASP8: Life Technologies and Expression Analysis (LTEA) Assay for cysteine-aspartic acid protease (CASP8) using HepaRG (AID 2283480)
Procedure, shortened: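 HepaRG, 48 h exposure, duplicate wells; 8 conc, half-log from 100 uM, 0.5% DMSO. Serum-free induction medium. CASP8 mRNA by TaqMan qRT-PCR, norm. ACTB/GAPDH/POLR2A; gain/loss fitted vs DMSO.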

[4] = read-out: Cytochrome P450 (CYP2B6), CYP2B6 (gene 1555); assay: LTEA_HepaRG_CYP2B6: Life Technologies and Expression Analysis (LTEA) Assay for Cytochrome P450 (CYP2B6) using HepaRG (AID 2283481)
Procedure, shortened: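 Read-out is CYP2B6 mRNA by TaqMan qRT-PCR, normalized to three housekeeping genes and fitted bidirectionally against 0.5% DMSO baseline. Human HepaRG cells received test chemicals for 48 h, top concentration 100 uM, half-log dilutions.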

[5] = read-out: Cytochrome P450 2C19 (Homo sapiens) (UniProt P33261); assay: LTEA_HepaRG_CYP2C19: Life Technologies and Expression Analysis (LTEA) Assay for CYP2C19 using HepaRG (AID 2283482)
Procedure, shortened: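 HepaRG, 48 h chemical exposure, 8-pt half-log series from 100 uM in 0.5% DMSO, duplicates. Readout: CYP2C19 mRNA by TaqMan qRT-PCR, housekeeping-normalized. Bidirectional fit vs DMSO baseline; phenobarbital 1mM as induction control.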

CYP2C8 (gene 1558) = assay: LTEA_HepaRG_CYP2C8: Life Technologies and Expression Analysis (LTEA) Assay for CYP2C8 using HepaRG (AID 2283483)
Procedure, shortened: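 CYP2C8 mRNA induction or loss, by qRT-PCR normalized to ACTB/GAPDH/POLR2A, is read in HepaRG cells after 48 h treatment. Concentrations run from 100 uM down in half-log dilutions, with 0.5% DMSO as vehicle and baseline.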

CYP2C9 (gene 1559) = assay: LTEA_HepaRG_CYP2C9: Life Technologies and Expression Analysis (LTEA) Assay for CYP2C9 using HepaRG (AID 2283484)
Procedure, shortened: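 Cells plated 48 h, switched to serum-free induction medium, then treated in duplicate for 48 h at eight concentrations (max 100 uM, 0.5% DMSO). RNA then analysed by qRT-PCR for CYP2C9; curves fitted in both directions relative to DMSO.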

CYP2E1 (gene 1571) = assay: LTEA_HepaRG_CYP2E1: Life Technologies and Expression Analysis (LTEA) Assay for CYP2E1 using HepaRG (AID 2283485)
Procedure, shortened: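 Human liver line HepaRG, plated 48 h, then serum-free induction medium + chemical x 48 h; 8-pt CRC from 100 uM, half-log, 0.5% DMSO, n=2. Readout: CYP2E1 mRNA qRT-PCR vs ACTB/GAPDH/POLR2A; bidirectional fit vs DMSO.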

CYP4A11 (gene 1579) = assay: LTEA_HepaRG_CYP4A11: Life Technologies and Expression Analysis (LTEA) Assay for CYP4A11 using HepaRG (AID 2283486)
Procedure, shortened: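 CYP4A11 transcript levels were quantified by TaqMan qRT-PCR after HepaRG human liver cells were treated for 48 hours with test chemicals (top 100 uM, half-log dilutions, 0.5% DMSO). Gain or loss of signal was fitted relative to DMSO.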

[6] = read-out: Cytochrome P450 3A4 (Homo sapiens) (UniProt P08684); assay: LTEA_HepaRG_CYP3A4: Life Technologies and Expression Analysis (LTEA) Assay for CYP3A4 using HepaRG (AID 2283487)
Procedure, shortened: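 HepaRG, 48 h exposure, 8-pt CRC from 100 uM (half-log), 0.5% DMSO, duplicates; serum-free induction medium. Readout: CYP3A4 mRNA, qRT-PCR, ACTB/GAPDH/POLR2A normalization. Bidirectional fit vs DMSO.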

[7] = read-out: DNA damage-inducible transcript 3 (DDIT3), DDIT3 (gene 1649); assay: LTEA_HepaRG_DDIT3: Life Technologies and Expression Analysis (LTEA) Assay for DNA damage-inducible transcript 3 (DDIT3) using HepaRG (AID 2283488)
Procedure, shortened: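 HepaRG plated 48 h, switched to serum-free induction medium, dosed 48 h (100 uM top, half-log, 8 pts, 0.5% DMSO, n=2); RNA isolated; DDIT3 by qRT-PCR; bidirectional curve fit vs DMSO.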

[8] = read-out: Pro-epidermal growth factor (Homo sapiens) (UniProt P01133); assay: LTEA_HepaRG_EGF: Life Technologies and Expression Analysis (LTEA) Assay for Epidermal growth factor (EGF) using HepaRG (AID 2283489)
Procedure, shortened: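 qRT-PCR readout of EGF transcript after 48 h chemical exposure of HepaRG cells; eight concentrations from 100 uM down in half-log steps, duplicate wells, 0.5% DMSO vehicle. Bidirectional curve fitting against DMSO baseline.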

[9] = read-out: Early growth response protein 1 (EGR1) transcription factor, EGR1 (gene 1958); assay: LTEA_HepaRG_EGR1: Life Technologies and Expression Analysis (LTEA) Assay for Early growth response protein 1 (EGR1) transcription factor using HepaRG (AID 2283490)
Procedure, shortened: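 Read-out is EGR1 mRNA level by qRT-PCR, normalized to three housekeeping genes and analysed for gain or loss of signal against 0.5% DMSO. Source cells: human HepaRG, treated 48 h at up to 100 uM in half-log dilutions.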

[10] = read-out: Ezrin (EZR), EZR (gene 7430); assay: LTEA_HepaRG_EZR: Life Technologies and Expression Analysis (LTEA) Assay for Ezrin (EZR) using HepaRG (AID 2283491)
Procedure, shortened: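 Read-out is EZR transcript level by qRT-PCR, normalized to three housekeeping genes and fitted bidirectionally against the DMSO control. Human HepaRG cells received test chemicals for 48 h at eight half-log concentrations up to 100 uM in 0.5% DMSO.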

[11] = read-out: Cytochrome P450 3A7 (Homo sapiens) (UniProt P24462); assay: LTEA_HepaRG_CYP3A7: Life Technologies and Expression Analysis (LTEA) Assay for CYP3A7 using HepaRG (AID 2283492)
Procedure, shortened: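 CYP3A7 transcript levels were read by TaqMan qRT-PCR on Fluidigm arrays after 48 h chemical exposure of human HepaRG cells, with housekeeping-gene normalisation. Eight half-log concentrations up to 100 uM in 0.5% DMSO were tested in duplicate.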

CYP3A5 (gene 1577) = assay: LTEA_HepaRG_CYP3A5: Life Technologies and Expression Analysis (LTEA) Assay for CYP3A5 using HepaRG (AID 2283493)
Procedure, shortened: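 HepaRG plated 48 h, switched to serum-free induction medium, chemicals added 48 h (max 100 uM, half-log, 0.5% DMSO). RNA isolated; CYP3A5 by TaqMan qRT-PCR. Gain/loss vs DMSO.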

[12] = read-out: Fatty Acid-Binding Protein 1 (FABP1), FABP1 (gene 2168); assay: LTEA_HepaRG_FABP1: Life Technologies and Expression Analysis (LTEA) Assay for Fatty Acid-Binding Protein 1 (FABP1) using HepaRG (AID 2283494)
Procedure, shortened: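 HepaRG, 48 h post-plating switched to serum-free induction medium, then dosed 48 h (duplicate, 8 pts, ≤100 uM, 0.5% DMSO). RNA → Fluidigm TaqMan qRT-PCR, FABP1 normed to ACTB/GAPDH/POLR2A. Bidirectional curve fit vs DMSO.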

[13] = read-out: Cytochrome P450 7A1 (Homo sapiens) (UniProt P22680); assay: LTEA_HepaRG_CYP7A1: Life Technologies and Expression Analysis (LTEA) Assay for Cytochrome P450 7A1 (CYP7A1) using HepaRG (AID 2283496)
Procedure, shortened: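 HepaRG cells plated 48 h, then switched to serum-free induction medium and exposed in duplicate for 48 h to 8-point half-log series from 100 uM in 0.5% DMSO. CYP7A1 mRNA by qRT-PCR (TaqMan), normalized to ACTB/GAPDH/POLR2A; bidirectional fit versus DMSO.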

[14] = read-out: Glutathione S-Transferase (GSTA2), GSTA2 (gene 2939); assay: LTEA_HepaRG_GSTA2: Life Technologies and Expression Analysis (LTEA) Assay for Glutathione S-Transferase (GSTA2) using HepaRG (AID 2283497)
Procedure, shortened: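 HepaRG, 48 h dosing, 8-pt half-log CRC from 100 uM, 0.5% DMSO vehicle, n=2; RNA → Fluidigm TaqMan qRT-PCR; GSTA2 vs ACTB/GAPDH/POLR2A; gain/loss fit vs DMSO.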

[15] = read-out: Cytochrome P450 4A22 (Homo sapiens) (UniProt Q5TCH4); assay: LTEA_HepaRG_CYP4A22: Life Technologies and Expression Analysis (LTEA) Assay for Cytochrome P450 4A22 (CYP4A22) using HepaRG (AID 2283495)
Procedure, shortened: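 HepaRG, 48 h post-plating -> serum-free induction medium; dosed 48 h, duplicate, 8 conc. (100 uM top, half-log), 0.5% DMSO. Readout: CYP4A22 mRNA by qRT-PCR, ACTB/GAPDH/POLR2A normalization; gain/loss fit relative to DMSO.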

Measured: outcome

Cytochrome P450 2C19 (Homo sapiens), sequence (P33261 whole entry, looked up): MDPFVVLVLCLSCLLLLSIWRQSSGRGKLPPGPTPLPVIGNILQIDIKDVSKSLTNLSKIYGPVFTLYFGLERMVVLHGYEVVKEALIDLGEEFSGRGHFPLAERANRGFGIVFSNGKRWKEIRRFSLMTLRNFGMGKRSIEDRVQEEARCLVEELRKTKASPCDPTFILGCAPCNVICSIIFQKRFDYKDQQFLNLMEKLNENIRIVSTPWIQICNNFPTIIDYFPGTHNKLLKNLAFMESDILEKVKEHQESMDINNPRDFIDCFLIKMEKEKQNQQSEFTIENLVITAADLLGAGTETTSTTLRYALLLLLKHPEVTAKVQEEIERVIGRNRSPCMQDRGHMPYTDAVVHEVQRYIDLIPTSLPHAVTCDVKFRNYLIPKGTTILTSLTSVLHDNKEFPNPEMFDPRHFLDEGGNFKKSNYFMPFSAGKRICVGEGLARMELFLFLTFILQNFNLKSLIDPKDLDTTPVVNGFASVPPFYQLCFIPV
Cytochrome P450 3A4 (Homo sapiens), sequence (P08684 whole entry, looked up): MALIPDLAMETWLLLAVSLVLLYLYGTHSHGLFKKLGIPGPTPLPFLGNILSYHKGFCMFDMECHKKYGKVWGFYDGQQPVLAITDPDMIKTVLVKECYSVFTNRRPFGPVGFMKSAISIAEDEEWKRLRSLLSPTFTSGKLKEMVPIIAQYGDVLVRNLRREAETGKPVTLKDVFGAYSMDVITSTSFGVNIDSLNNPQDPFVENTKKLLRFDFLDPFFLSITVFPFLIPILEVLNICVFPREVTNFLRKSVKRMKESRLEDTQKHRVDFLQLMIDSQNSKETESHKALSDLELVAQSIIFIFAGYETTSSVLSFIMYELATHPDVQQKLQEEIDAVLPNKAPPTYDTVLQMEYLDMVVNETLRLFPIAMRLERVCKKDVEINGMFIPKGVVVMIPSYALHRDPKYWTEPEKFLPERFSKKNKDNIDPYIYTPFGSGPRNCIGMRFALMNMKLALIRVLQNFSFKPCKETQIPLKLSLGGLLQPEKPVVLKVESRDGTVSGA
Cytochrome P450 3A7 (Homo sapiens), sequence (P24462 whole entry, looked up): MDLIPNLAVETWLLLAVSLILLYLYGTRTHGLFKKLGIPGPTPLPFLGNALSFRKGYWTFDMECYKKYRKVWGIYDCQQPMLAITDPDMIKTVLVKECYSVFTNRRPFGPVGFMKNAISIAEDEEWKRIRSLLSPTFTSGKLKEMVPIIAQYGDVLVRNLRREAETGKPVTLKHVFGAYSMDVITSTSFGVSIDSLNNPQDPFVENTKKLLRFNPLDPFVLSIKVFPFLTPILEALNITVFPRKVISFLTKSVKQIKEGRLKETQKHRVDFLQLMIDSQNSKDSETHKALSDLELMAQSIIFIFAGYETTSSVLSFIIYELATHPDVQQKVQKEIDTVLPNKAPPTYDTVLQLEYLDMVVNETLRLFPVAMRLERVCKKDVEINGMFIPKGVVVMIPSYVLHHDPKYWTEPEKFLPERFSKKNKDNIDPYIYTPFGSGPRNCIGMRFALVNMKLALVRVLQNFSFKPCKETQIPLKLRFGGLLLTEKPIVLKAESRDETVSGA

C/C=C/c1ccc(OC)cc1
not listed: [15]
inactive: all other assays above

Oc1ccccc1O
inactive: all assays above

CC(N)=O
not listed: CYP4A11 (gene 1579) | [8] | [15]
inactive: all other assays above
